Assay outcomes as filed in PubChem.
Sampled rows, rich in hits. Any-hit rate of the full collection: about 2.2%.
ERG Ets-DNA blk: qHTS for Small Molecule Inhibitors of the ERG Ets/DNA interaction. Transcriptional regulator ERG (Homo sapiens), P11308. fluorescence polarization, His-ERG Ets domain / labelled DNA. Potency, µM (highest dose often 76.9 µM), inactives show at the highest dose FP activity, negative = inhibition, hits mostly inhibitors. 370,000 tested, 0.028% active; active = well fitted inhibition curve with a large enough effect in the polarisation, with a control signal flat; inconclusive = small, poorly fitted or top-dose-only effect, or effect the other way, or a change in a side signal; inactive = no such curve, though single readings can be large or run the other way; the % refers to the polarisation;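 note: polarization taken with two DNA probes labelled with fluorescein and Texas red; % of control where 0% means no effect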
Target sequence (P11308 whole entry, looked up, the tested form may be a part): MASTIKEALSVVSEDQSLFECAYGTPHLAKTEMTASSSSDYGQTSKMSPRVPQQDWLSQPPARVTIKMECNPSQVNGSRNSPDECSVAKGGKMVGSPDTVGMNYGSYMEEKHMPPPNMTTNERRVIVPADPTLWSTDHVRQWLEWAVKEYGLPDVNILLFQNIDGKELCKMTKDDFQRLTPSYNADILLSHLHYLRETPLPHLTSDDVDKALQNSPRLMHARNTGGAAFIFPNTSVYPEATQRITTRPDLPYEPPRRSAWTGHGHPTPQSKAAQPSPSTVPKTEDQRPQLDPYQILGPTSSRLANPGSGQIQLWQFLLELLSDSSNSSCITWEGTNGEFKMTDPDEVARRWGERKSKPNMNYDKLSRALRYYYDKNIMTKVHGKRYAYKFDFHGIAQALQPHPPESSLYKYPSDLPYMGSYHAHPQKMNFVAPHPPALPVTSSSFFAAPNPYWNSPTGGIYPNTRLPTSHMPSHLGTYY
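His-tagged ERG Ets domain (1 uM in the protein solution; 300mM KCl, 50mM Tris-HCl, 1mM EDTA, 1mM DTT, pH 7.5) received compound, then a probe mix of 5 nM fluorescein-DNA and 100nM Texas-615-DNA. Fluorescence polarization was read for both dyes.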
aSyn rescue: qHTS of alpha-syn Inhibitors; Yeast expressing alpha-synuclein, growth rescue, BacTiter-Glo, 24 h; Potency, µM (highest dose often 46.1 µM), without a hit: at the highest dose growth rescue (activation), usual class: activators; 370,000 tested, 0.14% active; AID 652106, 2013; note: % of control where 0% means no effect; nearly all actives have a fitted effect of over 65% in size
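Rescue of yeast growth: cells expressing toxic alpha-synuclein, induced in galactose at OD600 0.02, incubated with compound 24 h at 30 C. ATP luminescence quantified growth; inhibitors of toxicity appear as activators.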
FUS yeast rescue: qHTS for Suppressors of FUS Proteinopathy: Primary screen using FUS-linked yeast assay; S. cerevisiae FUS-expressing, growth rescue, OD600, 24 h; Potency, µM (titrated, usually from 76.6 µM), actives largely listed as activators; 390,000 tested, 0.24% active; AID 1347120, 2019;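 note: plate controls were DMSO vehicle for no effect and reference control for full effect; nearly all actives have a fitted effect of over 55% in size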
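Yeast expressing FUS under galactose induction, OD 0.005 in 2% galactose medium; compounds in a dilution series, 24 h at 30C. Growth rescue by absorbance at 600 nm; CP55940 positive control, DMSO negative.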
TDP-43 yeast inh: qHTS of TDP-43 Inhibitors; Potency, µM (top dose mostly 46.1 µM), without a hit: at the top dose growth rescue (activation), actives largely listed as activators; TDP-43 expressing yeast growth rescue, BacTiter-Glo, 24 h; AID 652104, 2013; 410,000 tested, 1.8% active; note: % of control where 0% means no effect; nearly all actives have a fitted effect of over 50% in size
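Yeast expressing TDP-43 (pregrown in raffinose, seeded at OD600=0.02 in galactose medium) exposed to compounds 24 hr at 30 deg C. Growth read by BacTiter-Glo luminescence; rescue of toxicity appears as increased signal.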
Abeta yeast res: qHTS for compounds that reverse cellular toxicity of Amyloid beta (A-beta) peptide in yeast: Primary Screen; yeast expressing A-beta42, growth rescue, OD600, 48 h; response scale: 0% DMSO, 100% iron-clioquinol control; Potency, µM (highest dose often 46.1 µM), hits mostly activators; 410,000 tested, 0.063% active; AID 1347071, 2019; note: nearly all actives have a fitted effect of over 55% in size
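Yeast growth medium received pinned compounds, then yeast cells expressing toxic A-beta were added; plates incubated at 30 C for 48 hr. Growth read as absorbance at 600 nm, normalized to DMSO and equimolar FeCl3 plus clioquinol controls.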
Mito fusion yeast: qHTS Assay for Small Molecule Inhibitors of Mitochondrial Division or Activators of Mitochondrial Fusion. S. cerevisiae fusion-defective mutant growth rescue, CellTiterGlo 48 h. Potency, µM (series often up to 46.1 µM), for the others: top-dose growth rescue (activation), usual class: activators. 320,000 tested, 0.23% active. AID 485298, 2010; note: % of control where 0% means no effect; nearly all actives have a fitted effect of over 45% in size
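Growth-rescue viability read-out: after 48 h at the non-permissive 37C in glycerol/ethanol YPEG, yeast mitochondrial fusion mutants are measured by CellTiterGlo luminescence; compounds (23 nl pinned per well) restoring growth score as division inhibitors or fusion activators.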
Active calls of the source: *; i = inactive; ? = inconclusive; nt = not tested or not shown. Unless noted, calls come from the whole dose curve; as a rule, active = well fitted curve in the direction sought with a large enough effect; inconclusive = small, poorly fitted or top-dose-only effect, or another doubt; inactive = no such curve, though single readings can be large; an effect the other way counts as inactive or inconclusive. Potency is the fitted concentration of half-maximal effect.

SMILES | ERG Ets-DNA blk | aSyn rescue | FUS yeast rescue | TDP-43 yeast inh | Abeta yeast res | Mito fusion yeast
CSc1ccc(C2C(C#N)=C(N)Oc3c2ccc(=O)c2c(C)oc(C)c32)cc1 (centres undefined) | ? | ? | 22.4µM* | -31.1% | i | 1.9%
COc1ccccc1C(=O)O/N=C(\N)c1ccc(Cl)cc1 | 5.3% | -42.4% | i | 14.1µM* | i | 3.6%
COc1ccc(NC(=O)CN2C(=O)C(=O)N(C3CCCC3)C2=O)c(OC)c1 | 0.3% | ? | i | 19.1% | i | nt
COc1ccc(Nc2nc(-c3cccnc3)cs2)c(OC)c1 | 14.3% | -0.1% | i | 22.7% | i | 2.4%
O=C(c1cccs1)n1cc(C(=S)N2CCOCC2)c2ccccc21 | -0.8% | nt | i | 20µM* | i | 10.6%
COc1ccc2[nH]c3c(c2c1)CCN1C(=O)C(CC(=O)NCC24CC5CC(CC(C5)C2)C4)C[C@H](C(=O)N(C(C)C)C(C)C)[C@@]31C (some centres undefined) | -3.0% | -15.1% | ? | 11.2µM* | i | nt
O=C(CN1CCCCCC1)N1c2ccccc2Sc2ccccc21 | 7.4% | 3.2% | i | -13.6% | i | -14.5%
Cc1ccccc1CN1C(=O)C(O)(c2c[nH]c3ccccc23)c2cc(Cl)ccc21 (centres undefined) | 2.4% | nt | ? | -84.0% | i | nt
c1ccc2oc(CCc3nc4ccccc4o3)nc2c1 | -4.1% | -3.1% | nt | 16.8% | i | 0.8%
O=C(CCOc1ccccc1)N(Cc1cccnc1)c1nc2c(F)cccc2s1 | -1.2% | nt | i | 4.5% | i | nt
O=C1[C@@H]2C(c3ccccc3Cl)=NO[C@@H]2C(=O)N1Cc1ccccc1 | -2.6% | 2.1% | i | 14.1µM* | ? | 0.0%
Cc1cc(C)c2c(-n3cccc3)c(C(=O)NCCc3ccccc3)sc2n1 | 6.9% | nt | i | 19.0% | i | nt
COC(=O)c1cc(NC(=O)c2cc3sccc3n2Cc2ccc(Cl)cc2)cc(C(=O)OC)c1 | -0.3% | nt | i | 7.9% | i | nt
CCCCSc1nnc2c(n1)OC(c1ccc(C)s1)Nc1ccccc1-2 (centres undefined) | 1.1% | nt | i | -8.5% | i | nt
O=C(Nc1ccccc1N1CCOCC1)c1ccc2ccccc2n1 | -6.6% | 9.3% | i | 12.6µM* | i | ?
O=C(Nc1ccno1)Nc1ccc(Cl)cc1Cl | -7.3% | -12.3% | i | 14.1µM* | i | 8.8%
O=C(CSc1ccccc1Cl)c1ccco1 | 0.0% | -0.2% | i | 15.8µM* | i | 0.1%
CCOC(=O)C1CCN(C(c2cc3ccc(C)c(C)c3[nH]c2=O)c2nnnn2C2CCCCC2)CC1 (centres undefined) | -3.9% | 12.8% | 35.5µM* | 0.0% | i | -21.1%
O=[N+]([O-])c1cc(/C=N/N2CCOCC2)cs1 | 31.6µM* | 3.3% | i | ? | i | 0.8%
Cc1ccc(S(=O)(=O)N(CC(O)Cn2c3ccccc3c3ccccc32)c2cccc(C(=O)NCCO)c2)cc1 (centres undefined) | 1.6% | -5.0% | 20µM* | 13.3% | i | nt
COc1cc(C(O)c2nc(-c3ccc(F)c(Cl)c3)cs2)ccc1F (centres undefined) | nt | -46.4% | i | -24.8% | i | nt
COC(=O)[C@]12C[C@H](CC(=O)NCc3ccc(OC)c(OC)c3)C(=O)N(Cc3ccco3)C1=C[C@H](C1CCCC1)O[C@@H]2C | nt | nt | i | nt | nt | nt
O=C(COC(=O)/C=C/c1ccco1)NCCc1ccccc1 | -7.1% | 3.3% | i | 15.8µM* | i | 5.9%
O=C(O)c1cccc(S(=O)(=O)NCCc2ccccc2)c1 | -2.5% | 3.2% | i | 6.7% | i | 1.9%
NC(=S)NCCC[C@H](N)C(=O)O | nt | -40.5% | nt | nt | nt | -26.0%
O=C(CSc1ncnc2ccccc12)NCC(=O)c1ccccc1 | -2.4% | 22.6% | i | 12.6µM* | ? | 12.9%
Cc1ccc(-c2csc(C(O)c3ccccc3)n2)cc1C (centres undefined) | nt | ? | i | 25.1µM* | i | nt
COc1ccc(C(C)(O)c2nc(-c3ccccc3)cs2)cc1 (centres undefined) | nt | ? | i | 8.91µM* | ? | nt
